An excerpt weighted towards active compounds, which were near 3.1% of everything screened.
MEKK2mut PB1 HTS: signal of MEK5 binding to mutant human MEKK2 PB1 domain. bead flow cytometry, Alexa488-MEK5 binding to MEKK2 mutant. percent response, % at 10 µM. hit rate 0.35% among 290,000. AID 1530; in the data active means percent response above about 24%, passing the limit was not always enough
MEKK3 PB1 HTS: raises or lowers MEK5 binding to the human MEKK3 PB1 domain. hit rate 1.4% among 290,000. Q99759. binding response (% of control), % at 10 µM. bead-based flow cytometry, Alexa488-MEK5 binding to MEKK3; actives lie on both sides; 0 = blocked by unlabeled MEK5, 100 = vehicle. AID 1529;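 active means binding response more than 3 SD above or below the average of its plate-row segment, actives on both sides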;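 further: Alexa488 bead fluorescence after subtracting the streptavidin-only scavenger bead signal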
ATG4B inh: blocks human ATG4B protease cleavage of LC3 substrate. AID 504462. Q9Y4P1. hit rate 0.51% among 340,000. ATG4B cleavage of LC3-PLA2, NBD-HPC fluorescence, 1 h. inhibition, % at 8.33 µM; in the data active means inhibition above about 40%
Target sequence (Q9Y4P1 whole entry, looked up): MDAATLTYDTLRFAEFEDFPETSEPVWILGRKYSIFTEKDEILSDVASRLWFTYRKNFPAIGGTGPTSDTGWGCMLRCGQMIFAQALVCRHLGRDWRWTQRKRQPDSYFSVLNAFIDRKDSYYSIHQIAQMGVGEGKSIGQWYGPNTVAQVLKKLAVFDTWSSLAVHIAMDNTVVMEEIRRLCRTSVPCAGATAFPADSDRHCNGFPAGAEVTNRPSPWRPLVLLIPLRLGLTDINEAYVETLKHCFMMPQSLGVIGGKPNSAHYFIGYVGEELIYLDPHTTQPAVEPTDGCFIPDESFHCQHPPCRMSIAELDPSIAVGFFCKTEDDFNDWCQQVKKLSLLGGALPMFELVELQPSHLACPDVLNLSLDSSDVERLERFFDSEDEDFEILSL
PREPL inhibitor: inhibits the human prolyl oligopeptidase-like enzyme. recombinant PREPL, fluorescence polarization activity-based probe. inhibition, % at 5.96 µM. hit rate 0.68% among 320,000; in the data active means inhibition above about 43%
UBC13 inh: human UBC13 polyubiquitination inhibition; inhibition, % at 20 µM; UBC13 polyubiquitin chain formation, TR-FRET; AID 485273; hit rate 0.47% among 330,000; in the data active means inhibition above about 45%, passing the limit was not always enough
Target sequence (P61088 whole entry, looked up): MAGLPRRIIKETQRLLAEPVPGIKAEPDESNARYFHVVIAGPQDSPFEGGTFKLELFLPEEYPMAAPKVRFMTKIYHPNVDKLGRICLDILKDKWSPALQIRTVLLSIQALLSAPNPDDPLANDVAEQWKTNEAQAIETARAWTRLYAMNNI
MEKK2 WT-MEK5: raises or lowers MEK5 binding to wildtype human MEKK2 PB1 domain; Q9Y2U5; bead flow cytometry, Alexa488-MEK5 binding to MEKK2 WT; actives lie on both sides; binding response (% of control), % at 10 µM; hit rate 1.1% among 290,000; AID 1531; in the data active means binding response below about 67% or above about 130%
MEKK2wt confirm: raises or lowers MEK5 binding to wildtype human MEKK2, retest; shares compounds with MEKK3 PB1 HTS; bead flow cytometry, Alexa488-MEK5 binding to MEKK2 WT; actives lie on both sides; binding response (% of control), % at 10 µM; hit rate 2.4% among 5,900; AID 1892; in the data active means binding response below about 16% or above about 210%; inactive means in between
MEKK2mut-MEK5: signal of MEK5 binding to mutant human MEKK2, retest | shares compounds with MEKK3 PB1 HTS | bead flow cytometry, Alexa488-MEK5 binding to MEKK2 mutant | percent response, % at 10 µM | hit rate 2% among 5,900; in the data active means percent response mostly above about 71%, no sharp cut-off; inactive means mostly below about 38%;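 further: higher means compound restores mutant binding toward wildtype level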
MEKK3 confirm: confirmation of inhibitors of MEK5 binding to human MEKK3; hit rate 1.8% among 5,900; binding response (% of control), % at 10 µM; shares compounds with MEKK3 PB1 HTS; AID 1894; bead flow cytometry, Alexa488-MEK5 binding to MEKK3; stronger effect = lower value;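 active means binding response below 72% of control, or above a set upper limit, though filed actives all read lower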
A number is an active result; [ ] = remark or other dose.

O=C(Nc1ccc(Cl)c(S(=O)(=O)N2CCCC2)c1)c1cc(=O)[nH]c2ccccc12 was read as ATG4B inh inactive, PREPL inhibitor inactive and UBC13 inh inactive.
Screening Cc1[nH]c2ccccc2c1C(=O)CN1CCCCC1CCO (stereo unspecified) returned MEKK2mut PB1 HTS inactive, MEKK3 PB1 HTS 44.0[inhibitor], ATG4B inh inactive, PREPL inhibitor inactive, UBC13 inh inactive, MEKK2 WT-MEK5 inactive, MEKK2wt confirm inactive, MEKK2mut-MEK5 inactive and MEKK3 confirm inactive.
`Cc1ccc(-c2nnc(-n3nc(C)cc3C)c3ccccc23)cc1` gave MEKK2mut PB1 HTS inactive, MEKK3 PB1 HTS 137, ATG4B inh inactive, PREPL inhibitor inactive, UBC13 inh inactive, MEKK2 WT-MEK5 inactive, MEKK2wt confirm inactive, MEKK2mut-MEK5 inactive and MEKK3 confirm inactive.
`O=S1(=O)CC(O)C(NCc2cccnc2)C1` (stereo unspecified) gave MEKK2mut PB1 HTS inactive, MEKK3 PB1 HTS 82[inhibitor], ATG4B inh inactive, PREPL inhibitor inactive, UBC13 inh inactive, MEKK2 WT-MEK5 inactive, MEKK2wt confirm inactive, MEKK2mut-MEK5 inactive and MEKK3 confirm inactive.
Screening Clc1ccc(CN2CCC(Cc3ccccc3)CC2)cc1 returned MEKK2mut PB1 HTS 59, MEKK3 PB1 HTS inactive, ATG4B inh inactive, PREPL inhibitor inactive, UBC13 inh inactive, MEKK2 WT-MEK5 199, MEKK2wt confirm inactive, MEKK2mut-MEK5 inactive and MEKK3 confirm inactive.
`OC1(c2ccc3ccccc3c2)CCN(Cc2ccccc2)C1` (stereo unspecified) gave MEKK2mut PB1 HTS 28, MEKK3 PB1 HTS inactive, ATG4B inh inactive, PREPL inhibitor inactive, UBC13 inh inactive, MEKK2 WT-MEK5 inactive, MEKK2wt confirm inactive, MEKK2mut-MEK5 inactive and MEKK3 confirm inactive.
CCOc1ccc(NC(=O)CCN2CCN(S(=O)(=O)c3cc(Cl)ccc3OC)CC2)cc1 was read as MEKK2mut PB1 HTS inactive, MEKK3 PB1 HTS inactive, ATG4B inh inactive, PREPL inhibitor inactive, UBC13 inh inactive and MEKK2 WT-MEK5 inactive.
`CCCCn1c(N)c(-c2nc3ccccc3s2)c2c([N+](=O)[O-])nn(C)c(=O)c21` gave MEKK2mut PB1 HTS inactive, MEKK3 PB1 HTS 82.0[inhibitor], ATG4B inh inactive, PREPL inhibitor inactive, UBC13 inh inactive, MEKK2 WT-MEK5 inactive, MEKK2wt confirm inactive, MEKK2mut-MEK5 inactive and MEKK3 confirm inactive.
`CCc1nnc(NC(=O)/C=C/c2ccco2)s1` gave MEKK2mut PB1 HTS inactive, MEKK3 PB1 HTS 131, ATG4B inh inactive, PREPL inhibitor inactive, UBC13 inh inactive, MEKK2 WT-MEK5 inactive, MEKK2wt confirm inactive, MEKK2mut-MEK5 inactive and MEKK3 confirm inactive.
Screening c1ccc2c(-c3nnc(SCc4cn5ccccc5n4)o3)c[nH]c2c1 returned MEKK2mut PB1 HTS inactive, MEKK3 PB1 HTS inactive, ATG4B inh inactive, PREPL inhibitor inactive, UBC13 inh inactive and MEKK2 WT-MEK5 inactive.
Screening CCOC(=O)/C(C#N)=C/c1cc2ccc(C)cc2nc1Cl returned MEKK2mut PB1 HTS inactive, MEKK3 PB1 HTS 57[inhibitor], ATG4B inh inactive, PREPL inhibitor inactive, UBC13 inh inactive, MEKK2 WT-MEK5 inactive, MEKK2wt confirm inactive, MEKK2mut-MEK5 inactive and MEKK3 confirm inactive.
Screening COc1cc(C(Nc2ccc(S(=O)(=O)NCC3CCCO3)cc2)C(=O)NC(C)(C)C)cc(OC)c1OC (stereo unspecified) returned MEKK2mut PB1 HTS inactive, MEKK3 PB1 HTS 129, ATG4B inh inactive, PREPL inhibitor inactive, UBC13 inh inactive, MEKK2 WT-MEK5 inactive, MEKK2wt confirm inactive, MEKK2mut-MEK5 inactive and MEKK3 confirm inactive.
Screening Nc1ccccc1Oc1c(F)c(F)c(Oc2ccccc2N)c(F)c1F returned MEKK2mut PB1 HTS inactive, MEKK3 PB1 HTS inactive, ATG4B inh inactive, PREPL inhibitor inactive, UBC13 inh inactive and MEKK2 WT-MEK5 inactive.
CNc1ccc(OC(F)F)cc1C(=O)c1ccccc1 was read as MEKK2mut PB1 HTS inactive, MEKK3 PB1 HTS 1.0[inhibitor], ATG4B inh inactive, PREPL inhibitor inactive, UBC13 inh inactive, MEKK2 WT-MEK5 -2.0[inhibitor], MEKK2wt confirm inactive, MEKK2mut-MEK5 inactive and MEKK3 confirm inactive.
For CCCCCCCCCC[n+]1cccc2c3ccccc3ccc21 the results were MEKK2mut PB1 HTS inactive, MEKK3 PB1 HTS inactive, ATG4B inh inactive, MEKK2 WT-MEK5 213, MEKK2wt confirm inactive, MEKK2mut-MEK5 inactive and MEKK3 confirm inactive.
`COc1ccc(/C=C/C(=O)OCC(=O)c2c(C)[nH]c3ccccc23)cc1OC` gave MEKK2mut PB1 HTS inactive, MEKK3 PB1 HTS inactive, ATG4B inh inactive, PREPL inhibitor inactive, UBC13 inh inactive and MEKK2 WT-MEK5 inactive.
O=C(C1CCCC1)N1CCC(CC2CC(c3cccc(Br)c3)=NO2)(C(=O)NCC2CCCCC2)CC1 (stereo unspecified) was read as MEKK2mut PB1 HTS inactive, MEKK3 PB1 HTS inactive, ATG4B inh inactive, PREPL inhibitor inactive, UBC13 inh inactive and MEKK2 WT-MEK5 inactive.
Nc1c(Cl)ncnc1N/N=C/c1ccccn1 was read as MEKK2mut PB1 HTS inactive, MEKK3 PB1 HTS inactive, ATG4B inh inactive, PREPL inhibitor inactive and MEKK2 WT-MEK5 inactive.
For CCCCn1c(N)c(N(CCC(C)C)C(=O)c2[nH]c(C)c(C(=O)OCC)c2C)c(=O)[nH]c1=O the results were ATG4B inh inactive, PREPL inhibitor inactive and UBC13 inh inactive.
Screening N=C1S/C(=C\c2ccccc2F)C(=O)N1c1ccc(F)cc1 returned MEKK2mut PB1 HTS inactive, MEKK3 PB1 HTS inactive, ATG4B inh inactive, PREPL inhibitor inactive, UBC13 inh inactive and MEKK2 WT-MEK5 inactive.
CCOc1ccc(C2=NNC(c3cccs3)=Nc3ccc(OC)cc32)cc1OCC was read as MEKK2mut PB1 HTS inactive, MEKK3 PB1 HTS inactive, ATG4B inh inactive, PREPL inhibitor inactive, UBC13 inh inactive and MEKK2 WT-MEK5 inactive.
Screening O=C(NCc1cccc(C(F)(F)F)c1)c1cc(Cl)ccc1Cl returned MEKK2mut PB1 HTS inactive, MEKK3 PB1 HTS inactive, ATG4B inh inactive, PREPL inhibitor inactive, UBC13 inh inactive and MEKK2 WT-MEK5 inactive.
COc1cc(/C=N/NC(N)=S)ccc1OC(=O)c1ccc(C)cc1 was read as MEKK2mut PB1 HTS inactive, MEKK3 PB1 HTS inactive, ATG4B inh inactive, PREPL inhibitor inactive, UBC13 inh inactive and MEKK2 WT-MEK5 inactive.

Bioassay records (PubChem)
